High-throughput results: PubChem, Sanford-Burnham Center for Chemical Genomics
ER stress surv: ER stress cell death inhibition. CSM14.1 thapsigargin ER stress survival, ATP luminescence. relative survival (cellular ATP), % at 15 µg/mL (by protocol). actives 0.33% (n = 48,000). AID 1010;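 active means survival measured by cellular ATP above 50% at 15 µg/ml in the first screen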;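 further: cell death triggered by about 15 µM thapsigargin; ATP read 24 h after thapsigargin was added; plate controls were thapsigargin with DMSO for no effect and DMSO without thapsigargin for full effect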
Numbers without * were called inactive. Shown is part of a subset that was picked to be rich in hits.

SMILES	ER stress surv
COc1cc(C(=O)N2CCN(Cc3ccccc3C(F)(F)F)CC2)cc(OC)c1OC	8
O=C(Nc1ccc(O)c(-c2nc3ccccc3s2)c1)c1cc([N+](=O)[O-])ccc1Cl	60*
Cc1cccc(CN2CCN(C(=O)c3ccc([N+](=O)[O-])cc3)CC2)c1	4
O=C(O)/C=C/C(=O)Nc1ccc(OC(F)(F)Cl)cc1	108*
COc1ccc(C(=O)N2CCN(Cc3ccccc3)CC2)cc1[N+](=O)[O-]	14
COC(=O)c1cc(Cl)c(NC(=O)c2c(-c3ccccc3Cl)noc2C)cc1OC	3
COc1ccc(C2CC(=O)C3=C(C2)Nc2ccccc2NC3c2cccnc2)cc1OC (stereo unspecified)	2
CCC(=O)N1c2ccccc2NC2=C(C(=O)CC(C)(C)C2)C1c1ccc(N(CC)CC)cc1 (stereo unspecified)	53*
COc1ccc(NS(=O)(=O)c2ccc(C)cc2)cc1[N+](=O)[O-]	8
CC1(C)Cc2[nH]c(=O)c(C#N)cc2CO1	13
NC(=O)c1ccccc1NC(=O)COc1ccc(Cl)cc1Br	1
CN1C2C=C(N(CCc3c[nH]c4ccccc34)C(=O)c3ccc(F)cc3)CC1CC2 (stereo unspecified)	-7
O=C(C(c1ccccc1)c1ccccc1)N1CCN(Cc2ccccc2[N+](=O)[O-])CC1	92*
COCC(=O)Nc1cc(Cl)ccc1C	4
O=C(N/N=C/c1ccc(O)c(O)c1)Nc1ccccc1	-26
CCCn1c(=O)c(C(=O)Nc2ccccc2O)c(O)c2ccccc21	12
COc1ccccc1C(=O)N1CCN(Cc2ccccc2C)CC1	-7
O=C1CC(c2ccccc2)CC2=C1C(c1ccco1)Nc1ccccc1N2 (stereo unspecified)	2
Cc1no[n+]([O-])c1COc1ccccc1C=O	-1
COc1ccc(C2Nc3ccccc3NC3=C2C(=O)CC(c2ccc(OC)c(OC)c2)C3)cc1 (stereo unspecified)	5
Cc1sc(NC(=O)Nc2ccccc2)nc1C12CC3CC(CC(C3)C1)C2	3
O=C1NC(=O)N(c2ccc(Cl)cc2)C(=O)/C1=C\C=C\c1ccco1	54*
COc1cc2c(cc1NCc1ccc([N+](=O)[O-])cc1)oc1ccccc12	8
COc1cc(OC)cc(C(=O)N2CCN(Cc3ccccc3C(F)(F)F)CC2)c1	73*
COc1ccc(C2CC(=O)C3=C(C2)Nc2ccccc2NC3c2ccc(Br)s2)cc1 (stereo unspecified)	85*
SMILES	ER stress surv
Cn1cc(/C=C/c2nc3ccccc3c(=O)n2Cc2ccccc2)c2ccccc21	27
CCC1=NN2C(=N)/C(=C/c3ccc(OCc4ccccc4)cc3)C(=O)N=C2S1	5
O=C(c1cccs1)N1CCN(Cc2ccc(Cl)cc2)CC1	-4
COc1ccc(C(C)=O)cc1N1C(=O)C=CC1=O	-7
CC1=C(C(=O)OC(C)C)C(c2cccc(Cl)c2Cl)C2=C(CC(C)(C)CC2=O)N1 (stereo unspecified)	9
O=C(Nc1cccc(-c2cn3ccccc3n2)c1)c1ccc(Br)cc1	-2
COc1ccc(C2CC(=O)C3=C(C2)Nc2ccccc2NC3c2ccccc2Cl)cc1 (stereo unspecified)	101*
O=C(Nc1ccc(Cl)c(Cl)c1)Nc1nnc(CSCc2ccccc2)s1	6
CCOC(=O)c1c(C)nc(C)c(C(=O)OCC)c1-c1ccccc1	4
CSc1nnc2n(C)c(=O)c3c4c(sc3n12)COC(C)(C)C4	6
COc1ccc(CN2CCN(C(=O)c3ccccc3OC)CC2)cc1OCc1ccccc1	17
COc1ccc(C(=O)NCCOc2ccccc2OC)cc1OC	-3
COc1ccc(N(Cc2ccc(C(=O)NC3CCCC3)cc2)S(=O)(=O)c2ccccc2)cc1	2
COc1ccc(C2CC(=O)C3=C(C2)Nc2ccccc2NC3c2ccccc2C)cc1 (stereo unspecified)	99*
O=C1NC(=S)N(c2ccc(Cl)cc2)C(=O)/C1=C/C=C/c1ccccc1	44
Cc1cc(/C=C2\C(=O)NC(=S)N(c3cccc(Cl)c3Cl)C2=O)c(C)n1C	10
Cc1ccc(NC(=O)CC(=O)NN)cc1	-5
CCOc1ccc(C2Nc3ccccc3NC3=C2C(=O)CC(c2ccc(OC)cc2)C3)cc1 (stereo unspecified)	1
COc1ccc(NC(=O)C2=C(C)NC(=S)NC2c2c(OC)ccc3ccccc23)cc1 (stereo unspecified)	8
COc1ccc(N2C(=O)/C(=C/c3cc(Br)cc(OC)c3O)SC2=S)cc1	-3
CSc1ccc(C2Nc3ccccc3NC3=C2C(=O)CC(c2ccc4c(c2)OCO4)C3)cc1 (stereo unspecified)	-3
Fc1ccccc1OCCOCCOc1ncnc2ccccc12	4
O=C(NCCNC(=O)c1cccs1)c1cccs1	4
COc1ccc(C2Nc3ccccc3NC3=C2C(=O)CC(c2ccccc2)C3)c(OC)c1 (stereo unspecified)	7
CCC(=O)N1c2ccccc2NC2=C(C(=O)CC(c3ccccc3)C2)C1c1ccc(F)cc1 (stereo unspecified)	106*
C/C(=N\N=C1\NC(=O)C(CC(=O)Nc2ccccc2)S1)C(C)C (stereo unspecified)	5
Cc1ccc(-c2csc(/C(C#N)=C\c3ccc(C)s3)n2)cc1	9
Cc1ccn2c(-c3csc(Nc4cccc(O)c4)n3)c(C)nc2c1	40
